Laboratory results: PubChem BioAssay AID1159580 (chemical genetic matrix, 2015)
The whole screen tested about 5,500 compounds, of which about 2,000 (36%) were called active. Another 18% or so got no clear call; they are omitted. Rule as the data show it: active = normalized growth mostly below about 0.91 (no sharp cut-off); inconclusive = no clear call, values can overlap the other calls; inactive = mostly above about 0.92. The list shows a part of the results.

Assay: chemical genetic growth profiling, strain panel (AID 1159580);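 also: tested at 20 µM; growth read once vehicle control cultures reached saturation at 30 °C; 1 = growth at the plate median or of vehicle wells; lower values mean less growth of the strain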
Conditions: growth OD
[1] = S. cerevisiae deletion strains, locus YHR030C, strain SLT2, hits give low values

Measured: normalized growth

CC(Oc1ccc(Cl)cc1Cl)C(=O)O (stereo not given)
inactive: [1] 0.968 | S. cerevisiae deletion strains, locus YHR079C, strain IRE1, hits give low values 0.964 | S. cerevisiae deletion strains, locus YJL095W, strain BCK1, hits give low values 0.961 | S. cerevisiae deletion strains, locus YJR066W, strain TOR1, hits give low values 0.898 | S. cerevisiae deletion strains, locus YLR113W, strain HOG1, hits give low values 0.968 | S. cerevisiae deletion strains, locus YNL183C, strain NPR1, hits give low values 0.896 | S. cerevisiae deletion strains, locus YOR231W, strain MKK1, hits give low values 0.965 | S. cerevisiae deletion strains, locus YPL256C, strain CLN2, hits give low values 0.955

O=C(Oc1ccc(Cl)cc1Cl)c1c(Cl)cccc1Cl
active: [1] 0.681 | S. cerevisiae deletion strains, locus YLR262C, strain YPT6, hits give low values 1.2 [resistant]
inactive: S. cerevisiae deletion strains, locus YAL013W, strain DEP1, hits give low values 0.946 | S. cerevisiae deletion strains, locus YBR229C, strain ROT2, hits give low values 0.981 | S. cerevisiae deletion strains, locus YDL101C, strain DUN1, hits give low values 0.979 | S. cerevisiae deletion strains, locus YDR150W, strain NUM1, hits give low values 0.882 | S. cerevisiae deletion strains, locus YEL061C, strain CIN8, hits give low values 0.997 | S. cerevisiae deletion strains, locus YGR078C, strain PAC10, hits give low values 0.965 | S. cerevisiae deletion strains, locus YHR087W, strain rtc3, hits give low values 0.982 | S. cerevisiae deletion strains, locus YJL187C, strain SWE1, hits give low values 0.967 | S. cerevisiae deletion strains, locus YJR043C, strain POL32, hits give low values 0.955 | S. cerevisiae deletion strains, locus YJR075W, strain HOC1, hits give low values 0.945 | S. cerevisiae deletion strains, locus YKL190W, strain CNB1, hits give low values 0.969 | S. cerevisiae deletion strains, locus YLR039C, strain RIC1, hits give low values 1.2 | S. cerevisiae deletion strains, locus YLR058C, strain SHM2 (second series), hits give low values 0.989 | S. cerevisiae deletion strains, locus YLR085C, strain ARP6, hits give low values 0.812 | S. cerevisiae deletion strains, locus YML094W, strain GIM5, hits give low values 0.968 | S. cerevisiae deletion strains, locus YMR219W, strain ESC1, hits give low values 0.985 | S. cerevisiae deletion strains, locus YMR263W, strain SAP30, hits give low values 0.961 | S. cerevisiae deletion strains, locus YNL153C, strain GIM3, hits give low values 0.985 | S. cerevisiae deletion strains, locus YNL298W, strain CLA4 (second series), hits give low values 0.957 | S. cerevisiae deletion strains, locus YNL322C, strain KRE1, hits give low values 0.986 | S. cerevisiae deletion strains, locus YNR030W, strain Alg12, hits give low values 0.939 | S. cerevisiae deletion strains, locus YPL055C, strain LGE1, hits give low values 0.876 | S. cerevisiae deletion strains, locus YPL241C, strain CIN2, hits give low values 0.954 | S. cerevisiae deletion strains, locus YPR135W, strain CTF4, hits give low values 0.907 | S. cerevisiae strains, strain wild type, hits give low values 0.984
